Bioassay records: PubChem BioAssay, National Center for Advancing Translational Sciences (NCATS)
Sampled rows, rich in hits. Any-hit rate of the full collection: about 1.1%.
LDHA block = inhibitors of human lactate dehydrogenase A; P00338; purified LDHA, NADH/diaphorase-resazurin fluorescence; active compounds read low; activity change, % (values are at about 110 or 230 µM); hit rate 0.15% among 480,000; in the data active = activity change below about -30%; inconclusive = mostly about -25% to -30%
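Human LDH5 (2 nM) was incubated with 0.06 mM NADH and 0.2 mM pyruvate for 5 min at room temperature in Tris pH 7.4. Remaining NADH was coupled through diaphorase/resazurin, and resorufin fluorescence was read at 0 and 20 min.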
PTHR1 ag = activates the human parathyroid hormone receptor PTHR1 | Potency, µM (highest dose often 115 µM), hits mostly activators | hit rate 0.075% among 410,000 | Q03431 | HEK293 GP2 PTHR1 cells, GloSensor cAMP luminescence, 1 h; also: nearly all actives have a fitted effect of over 55% in size
Target sequence (Q03431 whole entry, looked up): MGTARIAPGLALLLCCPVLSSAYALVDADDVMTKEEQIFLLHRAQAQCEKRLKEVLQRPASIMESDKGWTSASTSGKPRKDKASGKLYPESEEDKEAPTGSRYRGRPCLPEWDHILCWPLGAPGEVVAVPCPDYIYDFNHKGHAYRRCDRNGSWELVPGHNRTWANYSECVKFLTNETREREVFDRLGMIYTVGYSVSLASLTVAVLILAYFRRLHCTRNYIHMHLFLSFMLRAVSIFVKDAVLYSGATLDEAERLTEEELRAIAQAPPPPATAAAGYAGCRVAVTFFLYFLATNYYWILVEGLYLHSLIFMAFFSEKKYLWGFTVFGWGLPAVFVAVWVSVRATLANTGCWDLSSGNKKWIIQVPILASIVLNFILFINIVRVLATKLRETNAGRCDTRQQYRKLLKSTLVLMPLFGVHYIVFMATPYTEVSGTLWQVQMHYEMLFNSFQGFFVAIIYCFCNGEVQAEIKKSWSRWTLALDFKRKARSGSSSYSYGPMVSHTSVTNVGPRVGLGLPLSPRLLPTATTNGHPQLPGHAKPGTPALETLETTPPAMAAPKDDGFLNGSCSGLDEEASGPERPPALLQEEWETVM
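HEK-293-derived GP2 cells expressing PTHR1 and a GloSensor cAMP reporter, 3,000/well, plated overnight, given luciferin plus IBMX (each 0.5 mM as added) for 1 h at 37 °C, then compound for 1 h at 37 °C. Luminescence was read after 15 min at room temperature.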
RGS4 inh = inhibitors of human regulator of G protein signaling 4 | Potency, µM (doses to about 114 µM), hits mostly inhibitors | Transcreener GDP fluorescence polarization, RGS4-accelerated GTP hydrolysis | P49798 | hit rate 0.039% among 390,000; also: nearly all actives have a fitted effect of over 75% in size
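MLSMR compounds (23 nl, pin-transferred) preincubated 10 min at room temperature with a 500nM (2x) first reagent, then RGS4 at 900nM (2x) plus Transcreener GDP mix added; fluorescence polarization (620/688 nm) read before and after 90 min at 30 °C.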
BRCA1 expr act = BRCA1 expression activation | MCF7-BRCA1-FFLuc reporter, luminescence, 48 h; response scale: scaled: vehicle 0%, 10 µM genistein 100% | Potency, µM (doses to about 46.1 µM), most hits filed as activators | hit rate 1.1% among 380,000; also: nearly all actives have a fitted effect of over 80% in size
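Quantitative HTS in MCF7 cells stably reporting BRCA1 expression via firefly luciferase. Compound treatment lasts 48 h at 37 °C in phenol-red free MEM. Activation is expressed relative to genistein at 10 microM and DMSO.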
p53 reactivator = restores transcriptional activity of mutant p53. H1299 p53-A138V BP100-luciferase reporter, luminescence, 24 h. Potency, µM (titrated, usually from 92.2 µM), actives largely listed as activators. hit rate 0.063% among 320,000. AID 504706; also: nearly all actives have a fitted effect of over 45% in size
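H1299 (p53-null), stable ts p53-A138V + BP100-Luc; 1000 cells/well, Opti-MEM/10% FBS; cpd 4 pt, 1:5; 24 h, 37 deg C, 5% CO2; detection reagent 10 min RT; luminescence.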
Numbers stand for hits; i = inactive; ? = inconclusive; nt = not tested or not shown; ! = not active in a repeat; [ ] = dose if it differs, or a comment. Unless noted, calls follow the shape of the dose curve; as a rule, active = well fitted curve in the direction sought with a large enough effect; inconclusive = small, poorly fitted or top-dose-only effect, or another doubt; inactive = no such curve, though single readings can be large; an effect the other way counts as inactive or inconclusive.

SMILES	LDHA block	PTHR1 ag	RGS4 inh	BRCA1 expr act	p53 reactivator
CN1CCc2cc(O)c(O)cc2C(c2ccccc2)C1 (configuration not stated)	i	i	i	i	i
COc1ccccc1N1CCN(/N=C/C=C\c2ccco2)CC1	i	i	i	2.82µM	?
CC(C)OCCCNC(=O)Cn1ccc2ccc(Cl)cc21	i	nt	nt	nt	nt
COc1ccc(C2=NN(c3ccccc3)C(c3ccc(OC)c(OC)c3)C2)cc1 (configuration not stated)	i	i	i	10µM	i
Cc1ccc2c(CSc3nnnn3-c3ccccc3)cc(=O)oc2c1C	i	nt	nt	nt	nt
CC(=O)c1cc(F)ccc1OCC(=O)Nc1ccc2c(c1)OCO2	i	i	i	1.3µM	?
CN(C)/C=C/C(=O)c1ccc(-c2ccc(Cl)cc2Cl)o1	i	i	i	11µM	i
COc1ccccc1CNC(=O)c1cc(Br)ccc1O	i	nt	nt	nt	nt
COCCNC(C(=O)Nc1ccc([N+](=O)[O-])cc1Br)c1ccccc1 (configuration not stated)	i	i	i	i	i
C[n+]1cnc(-c2ccccc2)cc1-c1ccccc1	-49	i	i	i	i
N#CCSc1sc(=S)sc1SCC#N	i	nt	nt	nt	nt
Nc1nnc(CC(=O)N/N=C/c2cc([N+](=O)[O-])cc(Br)c2O)s1	-86	i	?	i	i
Clc1cccc(/C=N/Nc2ccc(Cl)c(Cl)c2)c1	i	nt	nt	nt	nt
Cn1nc(-c2ccc(NC3CCCCC3)c([N+](=O)[O-])c2)c2ccccc2c1=O	i	nt	nt	nt	nt
Cn1c(SCC(=O)NCc2cccs2)nnc1-c1cccs1	i	i	i	i	nt
Cc1c(C(=O)N2CCc3ccccc3C2)oc2ccc(Br)cc12	i	i	i	i	i
CNc1cncc(-c2cccc(OC)c2F)n1	i	i	nt	11.2µM	nt
COc1ccc(-c2csc(N(C)C(=O)c3ccco3)n2)cc1	i	i	i	7.1µM	nt
N/C(=N\OC(=O)COc1ccc(Cl)cc1Br)c1ccncc1	i	i	i	2.5µM	i
CCOc1ccccc1CN1CCCCCC1c1sccc1C (configuration not stated)	-31	nt	nt	nt	nt
N/C(=N\OC(=O)c1ccc2c(c1)OCO2)c1cccc(Br)c1	i	i	i	?	i
C/C(=N\Nc1nccnc1Cl)c1ccc(F)cc1	i	i	i	8.9µM	?
COc1ccc2cc(/C=N/O)c(Cl)nc2c1	i	i	i	7.9µM	i
N#Cc1cc2c(nc1SCc1ccccc1Cl)CCCC2=O	i	nt	nt	nt	nt
COc1ccc(-c2cn3nc(SCC(=O)NC4CCCCC4)ccc3n2)cc1	i	i	i	1.3µM	?
SMILES	LDHA block	PTHR1 ag	RGS4 inh	BRCA1 expr act	p53 reactivator
O=C(Cn1cc2c(n1)CCCCC2)NC1CCCCCC1	i	i	?	8.9µM	?
CCCSc1oc(-c2ccccc2)nc1S(=O)(=O)c1ccccc1	i	nt	nt	nt	nt
CCCCc1ccc(OC(=O)c2ccc(O)cc2)cc1	i	nt	nt	nt	nt
CCOc1ccc(-c2nc(SCC(=O)Nc3ccc(C)c(C)c3)n3[nH]c(=O)cc3n2)cc1	i	i	i	nt	nt
O=C(OCc1ccc(Cl)c(Cl)c1)c1ccc[nH]1	i	i	i	13µM	?
COc1ccccc1C(=O)N1CCN(Cc2cccnc2)CC1	-33	i	i	i	i
COc1ccc(C2CC(=O)Nc3sc(C(=O)Nc4cccc(C(F)(F)F)c4)c(C)c32)cc1O (configuration not stated)	i	nt	nt	nt	nt
Cc1ccc(NC(=O)Cc2cccs2)cc1Cl	i	i	i	11µM	?
CCN(C(=O)c1cc2c(=O)n3ccccc3nc2n1C)C1CCCCC1	i	i	i	i	i
Brc1ccc(-c2noc(-c3ccncc3)n2)cc1	i	nt	nt	nt	nt
Cc1ccc(-c2n[nH]c(=O)c3ccccc23)cc1S(N)(=O)=O	-30!	?	i	i	i
COc1cc(OC)cc(C(=O)NC2=NCCS2)c1	i	i	i	i	i
Cc1cccc(OCCn2c(=O)sc3ccccc32)c1	i	i	i	3.55µM	?
CC(=O)Nc1ccc(NC(=S)NC(=O)/C=C/c2ccco2)cc1	i	i	?	i	nt
c1ccc(CCNc2ncnc3ccccc23)cc1	i	i	i	2µM	i
CCN(CC)c1ccc(C(=O)Nc2ccccc2)cc1[N+](=O)[O-]	i	i	i	10µM	i
O=C(Nc1ccc2c(c1)CCC2)c1cccc(Br)c1	i	nt	nt	nt	nt
Cc1cc(N/N=C/c2ccc3c(c2)OCO3)nc2ccccc12	i	i	i	13µM	?
Oc1ccc(/C=N/Nc2ccc(C(F)(F)F)cn2)cc1	i	i	i	6.3µM	i
Cc1c(C#N)c(NC(=O)CSc2nnc(C)n2-c2ccccc2)n(Cc2ccccc2)c1C	i	nt	nt	nt	nt
O=[N+]([O-])c1ccc(O)c(/C=N/Nc2nn[nH]n2)c1	-46	i	i	i	i
Cc1ccc(NC(=O)CN2N=C(c3ccccc3F)c3cc(Cl)ccc3S2(=O)=O)c(C)c1	i	nt	nt	nt	nt
CCN(CC)CCOc1ccc2nc(N(C)C)sc2c1	i	i	i	i	i
COC(=O)C1=C(C)NC(=O)/C1=C\c1cc(C)n(-c2cc(C)cc(C)c2)c1C	i	i	i	i	i
CC(NC(=O)CSc1nnc(-c2ccncc2)n1-c1ccc(F)cc1)c1ccc2c(c1)OCO2 (configuration not stated)	i	nt	nt	nt	nt
SMILES	LDHA block	PTHR1 ag	RGS4 inh	BRCA1 expr act	p53 reactivator
O=C(Nc1ccc(F)cc1)Nc1ccc2c(c1)OCO2	i	i	i	?	i
O=C(CSc1nnc2ccccn12)Nc1ccc2c(c1)OCO2	i	i	i	i	i
O=C(Nc1nnc(-c2cccs2)o1)c1cccc(Oc2ccccc2)c1	-33	i	i	i	?
CN1CCCC1CCNc1ccc2oc3ccccc3c(=O)c2c1 (configuration not stated)	i	i	i	1.3µM	i
COCCn1c(COc2ccc(C)cc2)nc2ccccc21	i	i	i	11µM	i
O=C1c2ccccc2NC(c2ccc(Br)o2)N1O (configuration not stated)	i	i	i	11µM	?
CCc1cccc2c(C(=O)C(=O)NCc3ccc(OC)cc3)c[nH]c12	i	nt	nt	nt	nt
CSC(NS(=O)(=O)c1cccs1)=C(c1nc2ccccc2s1)c1nc2ccccc2s1	i	nt	nt	nt	nt
